Laboratory results taken from the supplement of paper PMC10849652.
Targets with a hit are over-represented here; the source holds about 8,800 in all. About 0.5% of all pairs of compound and target were hits.

Key:
Experiment in all cases: log2 fold change, soluble protein after heating vs DMSO (PISA); higher = thermal stabilisation; K562 lysate, 10 uM; active = over 0.2 and 3.5 SD of the protein, either way, in both replicates (recomputed)
[1] = compound: C1=CC=C(C=C1)[C@H](COC2=CC3=C(C=C2)NC(=O)N3)NC(=O)C4=CC=CN(C4=O)CC5=CC(=C(C=C5)F)F
Summary of the method: (§1)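 Dounce homogenisation of K562 pellets in PBS pH 7.4 with 1 mM MgCl2 produced a crude extract, used at 1 mg/mL protein. Exposure to 10 μM compound lasted 30 min, and aliquots were then heated for 3 min across 48°C-58°C, pooled and brought to 0.5% NP-40 at 4°C. The supernatant after 21,000xg for 90 min was quantified by TMTpro 16plex LC-MS/MS with channel sums equalised. Duplicate values are given as log-two fold change in thermal stability relative to solvent controls.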

[2] = compound: CC1=C(SC2=C1C(=N[C@H](C3=NN=C(N32)C)CC(=O)N)C4=CC=C(C=C4)Cl)C
Summary of the method: as §1

[3] = compound: CC1=C2C(=CC=C1)N=C(N(C2=O)C3=CC=CC=C3C)CN4C=NC5=C(N=CN=C54)N
Summary of the method: as §1

[4] = compound: Cc1sc2c(c1C)C(c1ccc(Cl)cc1)=N[C@@H](CC(=O)OC(C)(C)C)c1nnc(C)n1-2
Summary of the method: as §1

[5] = compound: c1ccc([C@@H]2C[C@H]2NC2CCNCC2)cc1
Summary of the method: as §1

Measured: log2 fold change

SRP54 (UniProt P61011)
inactive: [1] 0.023 | [2] 0.001 | [3] 0.03 | [4] 0.06 | [5] 0.049

SLC16A1 (UniProt P53985)
UniProt P53985, sequence (P53985 whole entry, looked up): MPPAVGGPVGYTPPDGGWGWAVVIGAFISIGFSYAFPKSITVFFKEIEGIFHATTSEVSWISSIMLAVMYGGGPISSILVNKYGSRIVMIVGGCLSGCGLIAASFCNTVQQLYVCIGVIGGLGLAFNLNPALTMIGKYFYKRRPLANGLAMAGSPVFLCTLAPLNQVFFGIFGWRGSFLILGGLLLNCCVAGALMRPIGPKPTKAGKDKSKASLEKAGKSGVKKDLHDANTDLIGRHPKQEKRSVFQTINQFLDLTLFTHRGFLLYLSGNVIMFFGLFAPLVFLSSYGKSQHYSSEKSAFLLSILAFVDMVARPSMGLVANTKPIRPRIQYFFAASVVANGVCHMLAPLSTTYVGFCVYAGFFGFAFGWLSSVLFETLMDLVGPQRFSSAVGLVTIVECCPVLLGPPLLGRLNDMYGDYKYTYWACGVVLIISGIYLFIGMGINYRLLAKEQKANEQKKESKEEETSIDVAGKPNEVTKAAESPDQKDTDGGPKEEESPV
inactive: [1] -0.015 | [2] 0.002 | [3] 0.042 | [4] 0.077 | [5] -0.245

SPHK1 isoform 2 (UniProt Q9NYA1)
UniProt Q9NYA1, sequence (Q9NYA1 whole entry, looked up): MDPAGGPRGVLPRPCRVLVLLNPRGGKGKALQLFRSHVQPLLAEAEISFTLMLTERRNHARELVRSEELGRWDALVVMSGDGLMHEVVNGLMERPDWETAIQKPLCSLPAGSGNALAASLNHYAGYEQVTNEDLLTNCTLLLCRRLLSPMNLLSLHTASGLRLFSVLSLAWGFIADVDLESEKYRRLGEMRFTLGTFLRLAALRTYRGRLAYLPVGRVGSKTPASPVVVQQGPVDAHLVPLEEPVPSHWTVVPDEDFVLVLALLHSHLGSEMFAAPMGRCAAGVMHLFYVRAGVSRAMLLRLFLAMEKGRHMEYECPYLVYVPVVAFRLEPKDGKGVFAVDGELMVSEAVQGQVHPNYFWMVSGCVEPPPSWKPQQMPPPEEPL
inactive: [1] -0.014 | [2] -0.034 | [3] -0.038 | [4] -0.003 | [5] 0.092

SMAD2 (UniProt Q15796)
UniProt Q15796, sequence (Q15796 whole entry, looked up): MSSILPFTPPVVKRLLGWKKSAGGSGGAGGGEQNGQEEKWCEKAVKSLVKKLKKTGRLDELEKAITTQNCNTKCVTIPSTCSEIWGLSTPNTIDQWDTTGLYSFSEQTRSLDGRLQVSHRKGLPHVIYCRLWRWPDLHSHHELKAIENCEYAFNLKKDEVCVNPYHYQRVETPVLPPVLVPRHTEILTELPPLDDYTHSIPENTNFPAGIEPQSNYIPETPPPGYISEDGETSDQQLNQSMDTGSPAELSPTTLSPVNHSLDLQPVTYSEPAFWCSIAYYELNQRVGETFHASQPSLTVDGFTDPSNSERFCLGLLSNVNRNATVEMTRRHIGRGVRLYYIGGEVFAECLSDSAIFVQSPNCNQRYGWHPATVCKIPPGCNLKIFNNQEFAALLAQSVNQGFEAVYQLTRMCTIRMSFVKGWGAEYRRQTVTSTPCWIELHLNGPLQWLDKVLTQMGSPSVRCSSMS
inactive: [1] -0.006 | [2] 0.024 | [3] -0.104 | [4] 0.023 | [5] 0

SNRPD2 (UniProt P62316)
inactive: [1] 0.039 | [2] -0.021 | [3] 0.028 | [4] -0.009 | [5] -0.068

SMG1 (UniProt Q96Q15)
inactive: [1] -0.05 | [2] -0.012 | [3] 0.018 | [4] 0.034 | [5] 0.046

SYK (UniProt P43405)
inactive: [1] -0.016 | [2] 0.06 | [3] 0.135 | [4] 0.008 | [5] -0.052

TADA3 (UniProt O75528)
UniProt O75528, sequence (O75528 whole entry, looked up): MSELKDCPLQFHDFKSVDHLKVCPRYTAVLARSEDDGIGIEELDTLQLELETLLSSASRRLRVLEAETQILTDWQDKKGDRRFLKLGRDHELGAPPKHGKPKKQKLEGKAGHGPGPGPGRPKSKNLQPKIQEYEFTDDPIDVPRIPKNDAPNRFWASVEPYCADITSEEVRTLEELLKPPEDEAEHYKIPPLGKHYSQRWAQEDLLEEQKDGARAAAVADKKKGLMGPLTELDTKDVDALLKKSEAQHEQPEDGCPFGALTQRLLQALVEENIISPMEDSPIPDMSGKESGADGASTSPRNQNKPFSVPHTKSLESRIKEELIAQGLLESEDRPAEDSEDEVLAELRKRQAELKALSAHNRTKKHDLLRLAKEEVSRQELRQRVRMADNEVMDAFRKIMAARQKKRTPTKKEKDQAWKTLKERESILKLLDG
inactive: [1] 0.043 | [2] 0 | [3] 0.087 | [4] -0.015 | [5] -0.098

SMC1B isoform 3 (UniProt Q8NDV3)
inactive: [1] 0.009 | [2] 0.076 | [3] 0.12 | [4] -0.063

SNRPD3 (UniProt P62318)
inactive: [1] -0.02 | [2] -0.011 | [3] 0.022 | [4] -0.027 | [5] -0.118

SRSF2 (UniProt Q01130)
UniProt Q01130, sequence (Q01130 whole entry, looked up): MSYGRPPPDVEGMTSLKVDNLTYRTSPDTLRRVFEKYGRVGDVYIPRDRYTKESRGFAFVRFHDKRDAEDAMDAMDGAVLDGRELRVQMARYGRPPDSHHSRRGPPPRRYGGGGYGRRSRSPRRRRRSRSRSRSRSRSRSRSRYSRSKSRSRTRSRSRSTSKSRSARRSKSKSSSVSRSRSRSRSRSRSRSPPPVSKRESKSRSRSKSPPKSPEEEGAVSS
inactive: [1] 0.023 | [2] -0.011 | [3] 0 | [4] -0.058 | [5] -0.129

SH3BP5L (UniProt Q7L8J4)
inactive: [1] 0.015 | [2] 0.015 | [3] 0.047 | [4] 0.01 | [5] -0.024

SP1 (UniProt P08047)
inactive: [1] 0.007 | [2] 0.042 | [3] 0.001 | [4] 0.038 | [5] 0

SNRPF (UniProt P62306)
inactive: [1] 0.04 | [2] -0.084 | [3] -0.12 | [4] -0.103 | [5] -0.206

SMYD3 (UniProt Q9H7B4)
inactive: [1] 0.028 | [2] 0.05 | [3] 0.035 | [4] -0.001

SMG6 (UniProt Q86US8)
inactive: [1] 0.097 | [2] -0.041 | [3] -0.043 | [4] 0.076 | [5] 0.073

SND1 (UniProt Q7KZF4)
inactive: [1] -0.008 | [2] 0.021 | [3] 0.022 | [4] 0.037 | [5] 0.041

SMTN isoform 6 (UniProt P53814)
inactive: [1] 0.053 | [2] -0.011 | [3] -0.01 | [4] 0.01 | [5] 0.081

SMC4 (UniProt C9JJ64)
inactive: [1] -0.189 | [2] 0.179

SMARCAD1 isoform 2 (UniProt Q9H4L7)
inactive: [1] -0.006 | [2] -0.036 | [3] 0.014 | [4] 0.014 | [5] 0.035

SLC30A9 (UniProt Q6PML9)
UniProt Q6PML9, sequence (Q6PML9 whole entry, looked up): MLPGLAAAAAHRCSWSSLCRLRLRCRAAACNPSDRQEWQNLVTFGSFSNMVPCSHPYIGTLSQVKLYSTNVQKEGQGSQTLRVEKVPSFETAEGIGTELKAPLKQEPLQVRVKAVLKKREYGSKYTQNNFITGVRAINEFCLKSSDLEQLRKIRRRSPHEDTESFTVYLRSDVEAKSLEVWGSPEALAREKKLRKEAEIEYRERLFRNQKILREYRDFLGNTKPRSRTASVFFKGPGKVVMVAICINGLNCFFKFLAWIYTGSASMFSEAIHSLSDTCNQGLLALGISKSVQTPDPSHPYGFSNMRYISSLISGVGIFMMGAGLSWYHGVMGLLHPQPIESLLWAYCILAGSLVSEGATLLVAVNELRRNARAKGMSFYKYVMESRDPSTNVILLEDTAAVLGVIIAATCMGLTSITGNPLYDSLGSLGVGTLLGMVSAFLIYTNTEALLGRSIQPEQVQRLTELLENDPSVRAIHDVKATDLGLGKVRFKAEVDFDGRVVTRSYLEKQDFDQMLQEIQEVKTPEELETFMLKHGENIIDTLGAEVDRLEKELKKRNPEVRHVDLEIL
inactive: [1] -0.013 | [2] -0.045 | [3] 0.003 | [4] -0.013 | [5] -0.105

SPAG1 (UniProt Q07617)
inactive: [1] -0.046 | [2] -0.327 | [3] 0.081

SPATA5 (UniProt Q8NB90)
inactive: [1] -0.024 | [2] -0.005 | [3] 0.026 | [4] 0.008 | [5] 0.02

STMN3 (UniProt Q9NZ72)
UniProt Q9NZ72, sequence (Q9NZ72 whole entry, looked up): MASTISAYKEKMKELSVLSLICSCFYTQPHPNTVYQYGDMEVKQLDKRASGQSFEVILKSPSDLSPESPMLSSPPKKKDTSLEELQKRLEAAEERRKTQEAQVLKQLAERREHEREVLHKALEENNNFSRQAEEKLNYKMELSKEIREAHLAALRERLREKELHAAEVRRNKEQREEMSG
inactive: [1] 0.046 | [2] -0.053 | [3] 0.065 | [4] -0.061

SMC4 (UniProt Q9NTJ3)
inactive: [1] -0.033 | [2] 0.003 | [3] -0.011 | [4] -0.005 | [5] 0.055

SLC29A2 (UniProt Q14542)
inactive: [1] 0.106 | [2] 0.001 | [3] 0.044 | [4] -0.116 | [5] -0.233

SFN (UniProt P31947)
inactive: [1] 0.039 | [2] -0.033 | [3] -0.023 | [4] 0.041 | [5] 0.046

SPA17 (UniProt Q15506)
inactive: [1] 0.057 | [2] -0.064 | [3] -0.006 | [4] -0.132 | [5] -0.364

SLC27A2 (UniProt O14975)
inactive: [1] 0.198 | [2] -0.064 | [3] -0.043 | [4] -0.063 | [5] -0.05

SPAG5 (UniProt Q96R06)
inactive: [1] 0.006 | [2] 0.004 | [3] 0.021 | [4] 0.013 | [5] 0.026

SURF2 (UniProt Q15527)
UniProt Q15527, sequence (Q15527 whole entry, looked up): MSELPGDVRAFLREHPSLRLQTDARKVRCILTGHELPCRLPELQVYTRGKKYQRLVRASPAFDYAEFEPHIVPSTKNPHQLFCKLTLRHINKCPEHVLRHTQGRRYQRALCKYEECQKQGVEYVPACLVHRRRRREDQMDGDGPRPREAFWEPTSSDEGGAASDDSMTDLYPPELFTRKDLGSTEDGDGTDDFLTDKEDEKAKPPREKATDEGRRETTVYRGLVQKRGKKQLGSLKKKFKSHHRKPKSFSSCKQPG
inactive: [1] -0.013 | [2] 0.054 | [3] -0.054 | [4] 0.056 | [5] -0.032

SF3B6 (UniProt Q9Y3B4)
UniProt Q9Y3B4, sequence (Q9Y3B4 whole entry, looked up): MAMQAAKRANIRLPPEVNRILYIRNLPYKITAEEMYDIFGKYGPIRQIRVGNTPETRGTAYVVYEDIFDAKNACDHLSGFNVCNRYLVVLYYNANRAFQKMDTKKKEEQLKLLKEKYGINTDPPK
inactive: [1] 0.052 | [2] -0.032 | [3] -0.184 | [4] 0.014 | [5] 0

SMG7 (UniProt Q92540)
inactive: [1] 0.008 | [2] 0.019 | [3] 0.147 | [4] -0.014 | [5] 0.029

STAT2 (UniProt P52630)
inactive: [1] -0.033 | [2] 0.005 | [3] 0.043 | [4] 0.033 | [5] 0.017

SPATS2 (UniProt Q86XZ4)
inactive: [1] 0.042 | [2] -0.035 | [3] 0.061 | [4] -0.014 | [5] -0.07

SYNE2 isoform 2 (UniProt Q8WXH0)
inactive: [1] -0.037 | [2] 0.044 | [3] 0.02 | [4] -0.065 | [5] -0.416

SLC11A2 isoform 3 (UniProt P49281)
inactive: [1] -0.081 | [2] -0.017 | [3] 0.016 | [4] -0.01 | [5] 0.003

STOML2 (UniProt Q9UJZ1)
inactive: [1] -0.008 | [2] 0.004 | [3] -0.027 | [4] -0.025 | [5] -0.008

SOAT1 (UniProt P35610)
UniProt P35610, sequence (P35610 whole entry, looked up): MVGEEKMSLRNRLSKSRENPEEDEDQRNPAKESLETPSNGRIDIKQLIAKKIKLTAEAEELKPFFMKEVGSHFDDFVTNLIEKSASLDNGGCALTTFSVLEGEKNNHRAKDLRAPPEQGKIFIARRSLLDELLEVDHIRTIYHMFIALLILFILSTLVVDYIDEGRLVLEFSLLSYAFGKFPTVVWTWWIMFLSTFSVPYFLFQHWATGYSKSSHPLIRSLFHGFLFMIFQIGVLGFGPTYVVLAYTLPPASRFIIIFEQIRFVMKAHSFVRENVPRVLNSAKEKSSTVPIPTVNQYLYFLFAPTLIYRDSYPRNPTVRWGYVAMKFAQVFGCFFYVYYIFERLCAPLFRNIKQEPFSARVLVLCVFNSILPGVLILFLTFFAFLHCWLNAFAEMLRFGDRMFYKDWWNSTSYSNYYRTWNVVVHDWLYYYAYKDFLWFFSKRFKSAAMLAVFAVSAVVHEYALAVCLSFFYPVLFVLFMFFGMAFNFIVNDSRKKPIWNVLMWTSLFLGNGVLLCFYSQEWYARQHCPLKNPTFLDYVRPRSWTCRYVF
active: [4] 0.282
inactive: [1] 0.041 | [2] -0.002 | [3] -0.008 | [5] -0.06

SLC39A11 (UniProt Q8N1S5)
inactive: [1] 0.022 | [2] -0.041 | [3] 0.063 | [4] 0.186 | [5] 0.036

SMIM8 (UniProt Q96KF7)
inactive: [1] 0.061 | [2] 0.044 | [3] 0.004 | [4] 0.047 | [5] -0.157

SLC12A6 (UniProt Q9UHW9)
inactive: [1] 0.006 | [2] 0.017 | [3] 0.017 | [4] 0.036 | [5] 0.008

SYNRG (UniProt Q9UMZ2)
inactive: [1] -0.033 | [2] 0.05 | [3] 0 | [4] 0.005 | [5] 0.032

SLC19A1 (UniProt P41440)
inactive: [1] 0.017 | [2] -0.022 | [3] -0.056 | [4] -0.12 | [5] -0.176

STARD3 isoform 3 (UniProt Q14849)
UniProt Q14849, sequence (Q14849 whole entry, looked up): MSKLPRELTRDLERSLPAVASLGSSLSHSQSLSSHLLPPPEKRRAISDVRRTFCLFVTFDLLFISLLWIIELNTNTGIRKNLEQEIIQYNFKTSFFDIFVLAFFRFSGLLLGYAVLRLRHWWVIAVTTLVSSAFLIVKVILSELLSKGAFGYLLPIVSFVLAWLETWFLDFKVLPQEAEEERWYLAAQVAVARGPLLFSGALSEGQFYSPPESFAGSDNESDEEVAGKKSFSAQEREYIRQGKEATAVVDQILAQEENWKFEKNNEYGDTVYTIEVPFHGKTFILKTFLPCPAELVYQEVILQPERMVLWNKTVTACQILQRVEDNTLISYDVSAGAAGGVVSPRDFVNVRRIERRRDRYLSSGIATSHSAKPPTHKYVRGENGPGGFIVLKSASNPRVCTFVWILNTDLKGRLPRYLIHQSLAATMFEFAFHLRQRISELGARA
inactive: [1] -0.015 | [2] 0.007 | [3] 0 | [4] -0.004 | [5] 0

TAF6L (UniProt Q9Y6J9)
inactive: [1] 0.011 | [2] -0.027 | [3] -0.094 | [4] -0.02 | [5] 0.061

TAOK2 (UniProt Q9UL54)
inactive: [1] -0.033 | [2] 0.118 | [3] -0.001 | [4] 0.242 | [5] -0.105

SMC3 (UniProt Q9UQE7)
inactive: [1] -0.002 | [2] 0.011 | [3] -0.011 | [4] 0.037 | [5] 0.022

SMC6 (UniProt Q96SB8)
inactive: [1] -0.049 | [2] 0.006 | [3] 0.014 | [4] -0.036 | [5] -0.047

SNW1 (UniProt Q13573)
UniProt Q13573, sequence (Q13573 whole entry, looked up): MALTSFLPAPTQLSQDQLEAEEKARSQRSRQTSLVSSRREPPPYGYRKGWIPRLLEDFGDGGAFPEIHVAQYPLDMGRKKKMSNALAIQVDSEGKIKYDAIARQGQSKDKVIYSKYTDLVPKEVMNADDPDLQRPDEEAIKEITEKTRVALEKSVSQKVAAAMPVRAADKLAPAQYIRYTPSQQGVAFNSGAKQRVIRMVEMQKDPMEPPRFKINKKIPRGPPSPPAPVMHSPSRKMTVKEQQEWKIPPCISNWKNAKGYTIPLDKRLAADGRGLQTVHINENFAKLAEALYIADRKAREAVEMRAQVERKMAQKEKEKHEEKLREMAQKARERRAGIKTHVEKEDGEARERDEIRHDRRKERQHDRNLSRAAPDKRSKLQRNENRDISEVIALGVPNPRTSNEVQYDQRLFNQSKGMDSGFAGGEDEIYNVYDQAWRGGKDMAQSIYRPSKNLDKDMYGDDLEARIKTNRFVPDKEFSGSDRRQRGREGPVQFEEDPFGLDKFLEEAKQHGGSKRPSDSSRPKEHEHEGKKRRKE
inactive: [1] 0.018 | [2] -0.002 | [3] -0.009 | [4] 0.022 | [5] 0.048

TANGO6 (UniProt Q9C0B7)
inactive: [1] 0.05 | [2] -0.021 | [3] -0.036 | [4] 0.043 | [5] -0.009

SRSF7 (UniProt Q16629)
UniProt Q16629, sequence (Q16629 whole entry, looked up): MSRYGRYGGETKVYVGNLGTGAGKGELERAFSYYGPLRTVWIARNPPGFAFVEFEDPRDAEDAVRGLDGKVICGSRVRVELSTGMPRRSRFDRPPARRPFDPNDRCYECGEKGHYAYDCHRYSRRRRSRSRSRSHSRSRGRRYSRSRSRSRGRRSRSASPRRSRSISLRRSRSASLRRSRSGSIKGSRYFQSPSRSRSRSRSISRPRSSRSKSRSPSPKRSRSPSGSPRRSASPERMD
inactive: [1] -0.005 | [2] 0.023 | [3] 0.04 | [4] 0.025 | [5] -0.045

SLC38A1 (UniProt Q9H2H9)
inactive: [1] 0.055 | [2] -0.116 | [3] 0.06 | [4] -0.116 | [5] -0.128

STIM1 (UniProt Q13586)
inactive: [1] -0.048 | [2] -0.008 | [3] 0.049 | [4] 0.028 | [5] 0.048
